Source: PubChem BioAssay (several laboratories)
ATG4B inhibitor: blocks human ATG4B protease cleavage of LC3 substrate; Q9Y4P1; ATG4B cleavage of LC3-PLA2, NBD-HPC fluorescence, 1 h; inhibition, % at 8.33 µM; 340,000 compounds, 0.51% hits; AID 504462; in the data active means inhibition above about 40%
Efflux pump inh: blocks antifungal efflux pumps in multiplex yeast assay; S. cerevisiae Candida pump triplex, Nile Red efflux; inhibition, % at 10 µM; 330,000 compounds, 0.44% hits;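 active means plate passing quality check with inhibition over a set limit, or well fluorescence over plate mean plus 4 SD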;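 further: Nile Red retained in pooled yeast measured as flow cytometry median fluorescence; higher means more Nile Red kept so more efflux inhibition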
GRK2 aptamer HTS: inhibitors of human GRK2 displacing RNA aptamer; P25098; bead flow cytometry, FAM-aptamer displacement from GRK2; inhibition of aptamer binding, % at 10 µM; 330,000 compounds, 0.59% hits; AID 488847;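 active means inhibition of aptamer binding above 40%, roughly 3 SD of noise, on plates passing a quality check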;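 further: median bead fluorescence of bound FAM aptamer so fluorescent compounds give negative values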
Target sequence (P25098 whole entry, looked up): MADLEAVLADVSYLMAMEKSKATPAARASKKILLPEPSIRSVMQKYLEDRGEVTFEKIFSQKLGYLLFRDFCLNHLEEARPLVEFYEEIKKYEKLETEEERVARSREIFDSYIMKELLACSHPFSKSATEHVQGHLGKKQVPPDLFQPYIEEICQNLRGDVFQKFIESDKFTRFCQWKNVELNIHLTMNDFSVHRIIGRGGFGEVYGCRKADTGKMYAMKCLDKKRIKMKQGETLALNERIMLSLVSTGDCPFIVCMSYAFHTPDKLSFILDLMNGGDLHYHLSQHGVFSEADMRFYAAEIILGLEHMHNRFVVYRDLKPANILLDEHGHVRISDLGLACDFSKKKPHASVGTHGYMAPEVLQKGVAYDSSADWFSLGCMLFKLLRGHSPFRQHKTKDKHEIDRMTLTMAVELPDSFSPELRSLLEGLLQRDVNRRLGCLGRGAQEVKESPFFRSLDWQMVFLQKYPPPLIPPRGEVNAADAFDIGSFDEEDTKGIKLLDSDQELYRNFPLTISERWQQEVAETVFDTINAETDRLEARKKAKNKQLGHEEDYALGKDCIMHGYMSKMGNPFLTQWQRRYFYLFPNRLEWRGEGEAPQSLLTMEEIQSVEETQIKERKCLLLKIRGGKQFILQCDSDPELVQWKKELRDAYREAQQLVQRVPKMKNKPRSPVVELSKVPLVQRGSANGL
Yeast superoxide: caloric restriction mimetics inhibiting age-related superoxide in yeast; superoxide response (% of plate mean), % at 10 µM; S. cerevisiae aged cells, superoxide DHE fluorescence; hits give low values; 330,000 compounds, 0.18% hits;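 active means superoxide response under a set limit, about three screen SD below normal, cut at about 65% in these data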;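 further: yeast aged for seven days with compound at 30 °C before DHE staining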
ATG4B confirm: ATG4B (human) inhibition, single-dose confirmed | 320 compounds, 92% hits | AID 504757 | shares compounds with ATG4B inhibitor | ATG4B protease fluorescent substrate cleavage assay | inhibition, % at 8.33 µM; in the data active means inhibition above about 39%
PLA2 ctr: counter-screen for ATG4B inhibitors: human phospholipase A2; AID 588402; 1,600 compounds, 66% hits; inhibition, % at 8.33 µM; purified PLA2, NBD-C6-HPC fluorescence, 45 min; shares compounds with ATG4B inhibitor; in the data active means inhibition above about 50%
Hits are given with their value; – = inactive; · = not tested or not shown. This is a sample that favours compounds with a hit; in the whole collection about 1.6% have one here.

SMILES | ATG4B inhibitor | Efflux pump inh | GRK2 aptamer HTS | Yeast superoxide | PLA2 ctr | others
Cc1c(Cl)cccc1NC(=S)N1CCCN(Cc2ccccc2F)C1 | 64 | – | – | – | 56
O=C(CCN1C(=O)c2ccccc2C1=O)NCc1ccccc1 | – | – | – | – | ·
O=C(/C=C/c1ccccc1)N1CCN(CCN2C(=O)c3cccc4cccc(c34)C2=O)CC1 | – | – | – | – | ·
COC(=O)C(C)N(C(=O)c1ccc(C(=O)c2ccccc2)cc1)c1c(C)cccc1C (configuration not stated) | 57 | – | – | – | – | ATG4B confirm=58
O=C1NC2(CCCC2)Oc2ccccc21 | – | – | – | – | ·
CCCCn1c(SCC(=O)Nc2cc(C)[nH]n2)nc2ccsc2c1=O | 45 | – | – | – | – | ATG4B confirm=56
COC(=O)c1ccc(C(=O)N2CCCC(Nc3ccc(C(C)C)cc3)C2)nc1 (configuration not stated) | 42.1 | – | – | – | – | ATG4B confirm=78.3
O=C(Cc1cn(Cc2cccc(Cl)c2)c2ccccc12)N1CCCCCC1 | 50 | – | – | – | –
O=S(=O)(c1ccc(F)cc1)c1nc(-c2ccccc2F)oc1N1CCCCC1 | 44 | – | – | – | – | ATG4B confirm=65
CC(C)n1nc(C(=O)Nc2nnc(C3CC3)s2)c2ccccc2c1=O | – | – | – | – | ·
Cc1nc(NC(C)c2ccccc2)c2c3c(sc2n1)CCC3 (configuration not stated) | 45.9 | – | – | – | –
Cc1ccc(F)cc1CNC(=O)c1cc(COc2ccc3ncccc3c2)on1 | 61 | – | – | – | 68
CC1=NN(c2ccc(Br)cc2)C(=O)/C1=C/c1ccc(-c2ccccc2C(=O)O)o1 | – | – | – | – | ·
N#CC1=C(N)OC2=C(C(=O)CC(c3ccco3)C2)C1c1ccc(OCc2c(F)cccc2Cl)cc1 (configuration not stated) | 87 | – | – | – | 89
CC(C(=O)Nc1ccc(Br)cc1)N(C)CC(=O)NCc1ccco1 (configuration not stated) | – | – | – | – | ·
CC(=O)Nc1nc2c(F)cccc2s1 | – | – | – | – | ·
C[C@H](CO)N1C[C@H](C)[C@@H](CN(C)C(=O)Nc2ccc(C(F)(F)F)cc2)Oc2ccc(NS(=O)(=O)c3cn(C)cn3)cc2C1=O | – | – | – | – | ·
CCCCOc1ccc(-c2cn3ccccc3n2)cc1[N+](=O)[O-] | 44.6 | – | – | – | –
O=C(Nc1c(Cl)cccc1Cl)c1cc(-c2ccco2)on1 | 43 | – | – | – | – | ATG4B confirm=67
O=C(Nc1sc(-c2ccccc2)cc1C(=O)O)c1ccccc1 | 67.7 | – | – | – | 81.0
Cc1ccc(S(=O)(=O)NCc2c(Cl)cccc2Oc2ccccc2)cc1 | 63.1 | – | – | – | 58.9
C/C(=N\OCc1ccc(C#N)cc1)c1cc2ccccc2o1 | – | – | – | – | ·
CC1=CC(C)(C)N2C(=O)C3(NCCc4c3[nH]c3ccccc43)c3cc(C)cc1c32 (configuration not stated) | 58 | – | – | – | 69
Cc1[nH]c2ccccc2c1C(=O)C(C)OC(=O)c1ccccc1NCCO (configuration not stated) | – | – | – | – | ·
CC(C)c1ccc(/C=C/C(=O)N2CCc3ccccc3C2)cc1 | 58.6 | – | – | – | 62.9
SMILES | ATG4B inhibitor | Efflux pump inh | GRK2 aptamer HTS | Yeast superoxide | PLA2 ctr | others
COc1ccccc1-c1sc2cc3c(cc2c1-c1ccc(O)cc1)OCO3 | – | – | – | – | ·
CC1CN=C(c2cccn2Cc2ccc(F)cc2Cl)O1 (configuration not stated) | 43 | – | – | – | 53
O=C(c1cc(Cl)ccc1O)N1CCN(S(=O)(=O)Cc2ccccc2)CC1 | – | – | – | – | ·
Cc1cc(C)cc(-n2c(C)cc(/C=C3\C(=N)N4N=C(CC(C)C)SC4=NC3=O)c2C)c1 | 44 | – | – | – | – | ATG4B confirm=46
CN(C)S(=O)(=O)Nc1ccc2c(c1)Cc1ccccc1-2 | – | – | – | – | ·
COc1cc(C(=O)N/N=C/c2coc3ccc(Cl)cc3c2=O)ccc1O | 51 | – | – | – | – | ATG4B confirm=–
CCc1nnc(NC(=O)CSc2nnc(C)c(=O)n2N)s1 | – | – | – | – | ·
O=[N+]([O-])c1ccc(Nc2c3ccccc3nc3ccccc23)cc1 | 58 | · | · | · | 60
C/C(Cc1ccccc1)=N\NC(=O)CNC(=O)c1ccccc1 | – | – | – | – | ·
CCCC/C=C/C(NC(=O)c1ccc(C(=O)OC)cc1)c1ccccc1 (configuration not stated) | – | – | – | – | ·
COc1ccc(CCNC(=O)COC(=O)/C=C/c2ccc(OCC#N)c(OC)c2)cc1OC | – | – | – | – | ·
COCCCC1CCN(C(=O)C2CCC(=O)N(Cc3ccccc3F)C2)CC1 (configuration not stated) | – | – | – | – | ·
COc1ccc(S(=O)(=O)N2CCCC2)cc1OC | – | – | – | – | ·
O=C(NC(Cc1c[nH]c2ccccc12)C(=O)Nc1ccc(F)c([N+](=O)[O-])c1)c1cccs1 (configuration not stated) | 71.2 | – | – | – | 80.8
COc1ccc(CCN2C(=S)N(C)C(=O)C2CC(=O)Nc2ccc(F)cc2)cc1 (configuration not stated) | 43.5 | – | – | – | 56.3
COCCNC(=O)Nc1ccc2nc(-c3cccs3)c(-c3cccs3)nc2c1 | – | – | – | – | ·
Cc1nc(NS(=O)(=O)c2ccc(Br)cc2)c2c3c(sc2n1)CCC3 | 68.0 | – | – | – | 72.1
O=C(O)/C=C/C(=O)Nc1ccc(C2(c3ccc(NC(=O)/C=C/C(=O)O)cc3)c3ccccc3-c3ccccc32)cc1 | 55.0 | – | – | – | 64.8
CC(C)(C)OC(=O)N[C@@H](C(=O)OC(C)(C)C)c1ccc2c(c1)OCO2 | – | – | – | – | ·
CC(C)N(Cc1ccccc1)C(=O)CN1C(=O)COc2ccc(S(=O)(=O)N3CCCCCC3)cc21 | – | – | – | – | ·
COc1ccc(/C(O)=C2/C(=O)C(=O)N(CCN(C)C)C2c2ccccc2)cc1Cl (configuration not stated) | – | – | – | – | ·
CC1CCCN(C(=O)Cc2cn(Cc3cccc(Cl)c3)c3ccccc23)C1 (configuration not stated) | 48 | – | – | – | 56
CCn1cc(C(=O)OCC(=O)c2cc(C)n(-c3ccccc3)c2C)c(=O)c2ccc(C)nc21 | 66 | – | – | – | 68
Cc1noc(C)c1COc1ccc(C(=O)OCC(=O)NCc2ccccc2Cl)cc1 | 44.9 | – | – | – | – | ATG4B confirm=64.1
O=C(N/N=C/c1coc2ccccc2c1=O)c1cccc([N+](=O)[O-])c1 | 46 | – | – | – | –
SMILES | ATG4B inhibitor | Efflux pump inh | GRK2 aptamer HTS | Yeast superoxide | PLA2 ctr | others
COc1ccc2c(-c3cnc(N4CCOCC4)nc3)c(-c3ccc(S(C)(=O)=O)cc3)sc2c1 | – | – | – | – | ·
CCOc1ccccc1N(C(=O)c1snc(C(N)=O)c1N)C(C(=O)NCC1CCCO1)c1ccc2ncccc2c1 (configuration not stated) | – | – | – | – | ·
COc1ccc(OC)c(-c2cc(C(=O)N3CCc4ccccc4C3)no2)c1 | 49 | – | – | – | 56
O=C(Nc1cc([N+](=O)[O-])ccc1N1CCCC1)c1cccs1 | – | – | – | – | ·
CC(=O)Nc1ccc(S(=O)(=O)NC2CC2)cc1 | – | – | – | – | ·
CCn1cc(C(=O)OCC(=O)c2cc(C)n(-c3ccc(OC(F)F)cc3)c2C)c(=O)c2ccc(C)nc21 | 72 | – | – | – | 74
